The text below walks through data of PubChem BioAssay (Tox21).

Assay [1] can be described thus: qHTS assay to identify small molecule antagonists of the glucocorticoid receptor (GR) signaling pathway - cell viability counter screen (AID 720693). Also: nearly all actives have a fitted effect of over 55% in size. Also: potency is read from the fitted curve at half-maximal effect.
Assay [2] can be described thus: qHTS assay for identifying genotoxic compounds that show differential cytotoxicity against isogenic chicken DT40 cell lines with known DNA damage response pathways - wild type cell line (AID 743012). Also: nearly all actives have a fitted effect of over 60% in size. Also: potency is read from the fitted curve at half-maximal effect. The procedure, abridged:
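Cytotoxicity in repair-proficient parental chicken DT40 cells serves as the comparator for Rad54/Ku70- and Rev3-deficient lines. Cells were exposed to compounds for 40 h at 37 C/5% CO2, and ATP-based luminescence (CellTiter-Glo) measured viability.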
In general terms: In qHTS, concentration-response curves come from the screen itself.

Assay [3] is described as follows: qHTS assay for identifying genotoxic compounds that show differential cytotoxicity against isogenic chicken DT40 cell lines with known DNA damage response pathways - Rev3 mutant cell line (AID 743014). Also: nearly all actives have a fitted effect of over 55% in size. Also: potency is read from the fitted curve at half-maximal effect.
Assay [4] is described as follows: qHTS assay for identifying genotoxic compounds that show differential cytotoxicity against isogenic chicken DT40 cell lines with known DNA damage response pathways - Rad54/Ku70 mutant cell line (AID 743015). Also: nearly all actives have a fitted effect of over 60% in size. Also: potency is read from the fitted curve at half-maximal effect.
Assay [5] can be described thus: qHTS assay to identify small molecule antagonists of the androgen receptor (AR) signaling pathway - cell viability counter screen (AID 743033; also: nearly all actives have a fitted effect of over 45% in size; also: potency is read from the fitted curve at half-maximal effect).
Assay [6] can be described thus: qHTS assay to identify small molecule antagonists of the androgen receptor (AR) signaling pathway using the MDA cell line - cell viability counter screen (AID 743041; also: nearly all actives have a fitted effect of over 45% in size; also: potency is read from the fitted curve at half-maximal effect). The procedure, abridged:
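Cytotoxicity counter screen: MDA-kb2 AR-luc cells, compound + R1881, 16 h, 37C, 0% CO2; CellTiter-Fluor added at 15.5 h, fluorescence read after 30 min.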

A short description of assay [7]: qHTS assay to identify small molecule antagonists of the thyroid receptor (TR) signaling pathway - cell viability counter screen (AID 743064). Also: nearly all actives have a fitted effect of over 50% in size. Also: potency is read from the fitted curve at half-maximal effect. The procedure, abridged:
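In rat pituitary GH3.TRE-Luc reporter cells co-exposed to compound and 1 nM T3 for 23.5 h, cytotoxicity was assessed with CellTiter-Fluor in the same wells, read by fluorescence.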

Assay [8] in a line: qHTS assay to identify small molecule antagonists of the thyroid receptor (TR) signaling pathway (AID 743065). Also: nearly all actives have a fitted effect of over 55% in size. Also: potency is read from the fitted curve at half-maximal effect. The procedure, abridged:
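GH3.TRE-Luc rat pituitary cells (two TREs driving luciferase) were dosed with compound, then stimulated with 1 nM T3 (final) for 23.5 h at 37 C. ONE-Glo luminescence was the read-out, with CellTiter-Fluor fluorescence as the cytotoxicity counter-screen.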

For assay [9], the system named is thyroid hormone receptor (rat, GH3 cells). Put plainly: qHTS assay to identify small molecule agonists of the thyroid receptor (TR) signaling pathway (AID 743066; calls by dose curve; also: % is scaled to controls: 0 for no effect and ±100 for the full control effect).
The nature of assay [10]: qHTS assay to identify small molecule antagonists of the estrogen receptor alpha (ER-alpha) signaling pathway - cell viability counter screen (AID 743074; calls by dose curve;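 also: HEK293 cells carrying ER-alpha-UAS-bla reporter stimulated with 17beta-estradiol; nearly all actives have a fitted effect of over 45% in size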; also: potency is read from the fitted curve at half-maximal effect).
Assay [11] deals with Estrogen receptor (Homo sapiens) (UniProt P03372). Put plainly: qHTS assay to identify small molecule agonists of the estrogen receptor alpha (ER-alpha) signaling pathway (AID 743075; calls by dose curve;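 also: HEK293 GripTite cells with ER-alpha and UAS-driven beta-lactamase reporter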; also: potency is read from the fitted curve at half-maximal effect; as to activation: % is scaled to controls: 0 for no effect and ±100 for the full control effect). Particulars: HEK293 ER-alpha-UAS-bla, beta-lactamase FRET ratio, 18 h; activation: at 70.1 µM (top of the series).
A short description of assay [12]: qHTS assay to identify small molecule antagonists of the estrogen receptor alpha (ER-alpha) signaling pathway using the BG1 cell line (AID 743080; calls by dose curve; also: % is scaled to controls: 0 for no effect and ±100 for the full control effect; nearly all actives have a fitted effect of over 25% in size). The procedure, abridged:
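Antagonist mode: compounds in DMSO were pinned onto BG1-Luc-4E2 cells alongside 17beta-estradiol agonist, incubated 21.5 h, and ERE-driven luciferase measured with ONE-Glo. Cytotoxicity was multiplexed using CellTiter-Fluor fluorescence.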

Assay [13] can be described thus: qHTS assay to identify small molecule antagonists of the estrogen receptor alpha (ER-alpha) signaling pathway using the BG1 cell line - cell viability counter screen (AID 743081).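 Also: compound given together with 17beta-estradiol as the ER stimulus; nearly all actives have a fitted effect of over 45% in size.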 Also: potency is read from the fitted curve at half-maximal effect.
The next assay deals with Aromatase (Homo sapiens) (UniProt P11511). Briefly: qHTS assay to identify aromatase inhibitors (AID 743083). Also: nearly all actives have a fitted effect of over 55% in size. Also: potency is read from the fitted curve at half-maximal effect.
Assay [14] deals with Estrogen receptor (Homo sapiens) (UniProt P03372). Briefly: qHTS assay to identify small molecule antagonists of the estrogen receptor alpha (ER-alpha) signaling pathway (AID 743069; active = well fitted curve in the direction sought with a large enough effect in the signal ratio in the repeat runs, not every such curve was filed as active; inconclusive = weak or mixed curves, or effect the other way; inactive = no such curve, though single readings can be large or run the other way; the % refers to the signal ratio; also: potency is read from the fitted curve at half-maximal effect). The procedure, abridged:
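Beta-lactamase FRET fluorescence is read after 2 hr at room temperature with LiveBLAzer B/G substrate. Before that, ER-alpha-bla HEK293 cells sit 4 hr after plating, then receive compound plus 17beta-estradiol and incubate 18 hr at 37C.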

For assay [15] the target is unchanged. Briefly: qHTS assay to identify small molecule agonists of the estrogen receptor alpha (ER-alpha) signaling pathway using the BG1 cell line (AID 743079). Also: % is scaled to controls: 0 for no effect and ±100 for the full control effect; nearly all actives have a fitted effect of over 20% in size. The note with it: BG1Luc4E2 cells, ERE-luciferase agonist, 22 h.
The target in assay [16] is Androgen receptor (Homo sapiens) (UniProt P10275). Briefly: qHTS assay to identify small molecule agonists of the androgen receptor (AR) signaling pathway using the MDA cell line (AID 743040; also: % is scaled to controls: 0 for no effect and ±100 for the full control effect; nearly all actives have a fitted effect of over 20% in size). The procedure, abridged:
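Luciferase read-out, ONE-Glo, 30 min RT. Cells: MDA-kb2 AR-luc, MMTV promoter with AR and GR response elements. Compound exposure 16 h, 37C, 0% CO2, after 5 h pre-incubation. qHTS agonist mode.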

Assay [17] shares this target. Put plainly: qHTS assay to identify small molecule antagonists of the androgen receptor (AR) signaling pathway using the MDA cell line (AID 743042). The procedure, abridged: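 MDA-kb2 breast carcinoma cells carrying MMTV-luciferase (AR/GR responsive) were co-treated with compounds and the agonist R1881 for 16 h at 37C. Inhibition read as ONE-Glo luminescence; CellTiter-Fluor fluorescence measured in parallel for cytotoxicity.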

Assay [18] has the same target. Put plainly: qHTS assay to identify small molecule antagonists of the androgen receptor (AR) signaling pathway (AID 743035; active = well fitted inhibition curve with a large enough effect in the signal ratio in the repeat runs, not every such curve was filed as active; inconclusive = weak or mixed curves, or effect the other way; inactive = no such curve, though single readings can be large or run the other way; the % refers to the signal ratio; also: potency is read from the fitted curve at half-maximal effect). The procedure, abridged:
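Steps: seed AR-UAS-bla GripTite HEK293 cells, incubate 4 h at 37C; pin in test compound, then add agonist R1881; incubate 16 h at 37C; add LiveBLAzer B/G FRET substrate, 2 h at room temperature; read fluorescence.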

For assay [19] the target is unchanged. Put plainly: qHTS assay to identify small molecule agonists of the androgen receptor (AR) signaling pathway (AID 743036; active = well fitted activation curve with a large enough effect in the signal ratio in the repeat runs, with a control signal flat, not every such curve was filed as active; inconclusive = weak or mixed curves, or effect the other way; inactive = no such curve, though single readings can be large or run the other way; the % refers to the signal ratio; also: % is scaled to controls: 0 for no effect and ±100 for the full control effect). The procedure, abridged:
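Cell-based FRET reporter assay: HEK293 line with a UAS-beta-lactamase construct, compounds added in DMSO, 16 h exposure at 37C, then 2 h substrate step at room temperature and fluorescence intensity read.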

“And” between values parts separate entries of the source, which are not always exact repeats. Identical values can stand only once. A number with no mark means an inactive call. The source made the active and inactive calls. Unless noted, calls follow the shape of the dose curve; as a rule, active = well fitted curve in the direction sought with a large enough effect in the repeat runs; inconclusive = weak or mixed curves; inactive = no such curve, though single readings can be large; an effect the other way counts as inactive or inconclusive.

Estrogen receptor (Homo sapiens), sequence (P03372 whole entry, looked up): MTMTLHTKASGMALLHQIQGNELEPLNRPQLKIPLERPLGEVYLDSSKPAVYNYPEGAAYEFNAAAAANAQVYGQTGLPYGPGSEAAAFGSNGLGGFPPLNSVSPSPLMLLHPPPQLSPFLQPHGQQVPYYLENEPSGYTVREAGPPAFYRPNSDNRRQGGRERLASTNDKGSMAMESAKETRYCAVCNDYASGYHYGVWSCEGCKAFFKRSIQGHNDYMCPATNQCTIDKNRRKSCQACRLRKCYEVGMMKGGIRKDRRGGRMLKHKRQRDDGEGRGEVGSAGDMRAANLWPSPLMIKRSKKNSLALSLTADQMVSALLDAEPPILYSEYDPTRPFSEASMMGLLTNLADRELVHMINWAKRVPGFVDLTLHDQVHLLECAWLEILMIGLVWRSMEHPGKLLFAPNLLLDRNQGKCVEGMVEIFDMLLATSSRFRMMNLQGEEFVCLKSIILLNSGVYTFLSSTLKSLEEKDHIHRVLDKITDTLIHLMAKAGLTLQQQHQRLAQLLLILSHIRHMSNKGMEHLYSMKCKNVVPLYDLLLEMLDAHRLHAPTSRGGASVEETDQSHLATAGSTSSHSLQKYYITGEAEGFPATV
Androgen receptor (Homo sapiens), sequence (P10275 whole entry, looked up): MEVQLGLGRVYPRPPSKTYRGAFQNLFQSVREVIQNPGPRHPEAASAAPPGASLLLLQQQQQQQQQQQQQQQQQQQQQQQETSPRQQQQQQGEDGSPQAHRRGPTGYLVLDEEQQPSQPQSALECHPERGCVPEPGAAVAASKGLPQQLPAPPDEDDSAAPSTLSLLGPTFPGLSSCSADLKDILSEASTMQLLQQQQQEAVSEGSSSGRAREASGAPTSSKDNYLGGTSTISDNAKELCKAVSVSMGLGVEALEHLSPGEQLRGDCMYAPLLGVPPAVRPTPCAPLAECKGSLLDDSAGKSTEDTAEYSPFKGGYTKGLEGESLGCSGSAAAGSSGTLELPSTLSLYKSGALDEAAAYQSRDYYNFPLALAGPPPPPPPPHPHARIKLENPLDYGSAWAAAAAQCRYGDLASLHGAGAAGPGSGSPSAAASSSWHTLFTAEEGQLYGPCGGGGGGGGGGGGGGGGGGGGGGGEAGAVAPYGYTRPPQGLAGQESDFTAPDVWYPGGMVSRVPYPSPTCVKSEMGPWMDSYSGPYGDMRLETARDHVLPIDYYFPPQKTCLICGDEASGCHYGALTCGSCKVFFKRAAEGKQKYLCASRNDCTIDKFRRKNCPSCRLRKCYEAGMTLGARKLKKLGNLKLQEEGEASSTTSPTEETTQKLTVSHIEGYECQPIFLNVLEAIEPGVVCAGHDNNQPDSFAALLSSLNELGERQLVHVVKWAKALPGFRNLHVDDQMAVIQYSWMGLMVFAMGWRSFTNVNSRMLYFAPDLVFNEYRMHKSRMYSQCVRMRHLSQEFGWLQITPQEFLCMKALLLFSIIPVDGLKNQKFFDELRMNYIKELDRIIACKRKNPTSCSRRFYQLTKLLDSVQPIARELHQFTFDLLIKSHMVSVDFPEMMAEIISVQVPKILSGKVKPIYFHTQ
Aromatase (Homo sapiens), sequence (P11511 whole entry, looked up): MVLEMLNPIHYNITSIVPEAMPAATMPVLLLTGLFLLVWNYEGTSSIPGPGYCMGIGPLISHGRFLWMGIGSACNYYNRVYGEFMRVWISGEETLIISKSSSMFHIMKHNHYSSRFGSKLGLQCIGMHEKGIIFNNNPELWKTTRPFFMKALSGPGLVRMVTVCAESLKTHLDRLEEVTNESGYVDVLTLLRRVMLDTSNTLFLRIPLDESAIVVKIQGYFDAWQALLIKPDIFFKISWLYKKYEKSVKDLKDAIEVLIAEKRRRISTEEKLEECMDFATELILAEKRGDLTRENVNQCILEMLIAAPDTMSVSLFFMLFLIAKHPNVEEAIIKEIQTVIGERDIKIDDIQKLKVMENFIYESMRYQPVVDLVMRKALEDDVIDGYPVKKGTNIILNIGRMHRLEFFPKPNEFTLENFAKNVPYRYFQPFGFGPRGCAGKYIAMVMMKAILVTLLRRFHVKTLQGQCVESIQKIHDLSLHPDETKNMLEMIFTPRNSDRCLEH

As to `Oc1ccc(Cl)cc1Sc1cc(Cl)ccc1O`, the Potency in assay [1] was 16.9 µM (active) and 19.5 µM (active); in [2], 10.6 µM (active) and 30.6 µM (active); in [3], 11.9 µM (active) and 19.3 µM (active); in assay [4], 16.8 µM (active) and 24.3 µM (active); in assay [5] it was 21.3 µM (active) and 13.8 µM (active); in assay [6], 29.8 µM (active) and 61 µM (active). The Potency in [7] was 11.9 µM (active) and 7.68 µM (active); in assay [8], 5.96 µM (active) and 2.73 µM (active); in [10], 19 µM (active) and 38.8 µM (active); with Aromatase (Homo sapiens) it was 26.6 µM (active) and 27.3 µM (active). Besides, the Potency entry in assay [9], in assay [11], in [12] and in assay [13] was “inactive” throughout.

On to `CCC(N)(CO)CO`, for which the Potency result in assay [1], in [2], in assay [3], in [4], in assay [5] and in assay [6] was “inactive” each time. Moreover, the Potency result in assay [7], in assay [8], in [9], in assay [14], in assay [10] and in assay [11] was “inactive” throughout. Besides, the Potency entry (in [13]; with Aromatase (Homo sapiens)) was “inactive” in each case. The activation in assay [15] (at 95 µM (top of the series)) was -5.95%.

`C[C@H](CCC(=O)O)[C@H]1CC[C@H]2[C@@H]3CC[C@@H]4C[C@H](O)CC[C@]4(C)[C@H]3CC[C@]12C`: the Potency result in assay [1], in assay [2], in assay [3], in [4], in assay [5] and in assay [6] was “inactive” in each case. The Potency result (in [9]; in assay [11]; in assay [12]; in [13]; with Aromatase (Homo sapiens)) was “inactive” in each case. The Potency is 27.2 µM (active) and 54.5 µM (active) in assay [7]; 17.2 µM (active) and 30.6 µM (active) in assay [8]; 54.9 µM (active) in assay [10]. In addition, the activation in assay [15] (at 70.3 µM (top of the series)) is -1.63% and -14.3%.

As to `Oc1cccc2cc3cccc(O)c3c(O)c12`, the Potency result in assay [1], in assay [2], in assay [3], in assay [4], in [5] and in assay [6] was “inactive” throughout. Besides, the Potency result (in [7]; in [8]; in assay [9]; in assay [10]; with Aromatase (Homo sapiens)) was “inactive” throughout.

As for `Nc1c(Cl)cc(Cl)cc1Cl`, the Potency entry in [1], in [2], in assay [3], in assay [4], in assay [5] and in assay [6] was “inactive” each time. In addition, the Potency entry (in assay [8]; in assay [9]; in assay [10]; in assay [13]; with Aromatase (Homo sapiens)) was “inactive” throughout.

Take `CC1=C(C(=O)OC(C)C)C(c2cccc([N+](=O)[O-])c2)C(C(=O)OC2CN(C(c3ccccc3)c3ccccc3)C2)=C(N)N1` (stereo unspecified): the Potency is 8.49 µM (active) in assay [1]; 18.8 µM (active) in [2]; 18.8 µM (active) in assay [3]; 13.3 µM (active) in assay [4]; 2.98 µM (active) in [7]; 2.98 µM (active) in [8]. The Potency in assay [10] is 23.9 µM (active); with Aromatase (Homo sapiens) it was 29.8 µM (active). In addition, in assay [6], the Potency result is “inactive”.

For the compound `COc1cccc(N)c1`, the Potency result in [1], in assay [2], in assay [3], in assay [4], in [5] and in assay [6] was “inactive” in each case. The Potency result in assay [7], in [9], in assay [10] and in assay [13] was “inactive” each time.

For `N=C1N=C(N)c2ccccc21`, the Potency result in assay [1], in assay [6], in [9], in assay [10], in assay [11] and in assay [13] was “inactive” in each case. Moreover, the Potency in assay [2] is 17.2 µM (active); in assay [3] it was 17.2 µM (active); in assay [4] it was 17.2 µM (active); in assay [7], 21.7 µM (active); in assay [8], 15.4 µM (active); with Aromatase (Homo sapiens) it was 38.6 µM (active). Moreover, the activation in assay [15] (at 70.3 µM (top of the series)) was 3.41%.

In the case of `O=C1CCCCCN1SSN1CCCCCC1=O`, the Potency result in [1], in assay [6], in assay [9], in assay [10], in assay [11] and in [13] was “inactive” throughout. Moreover, the Potency is 13.7 µM (active) in [2], 19.3 µM (active) in assay [3], 15.4 µM (active) in assay [4] and 27.3 µM (active) in [8]. Further, the activation in assay [15] (at 70.3 µM (top of the series)) was -12.6%.

With `C[n+]1cc2c3c(ccc2c2ccc4cc5c(cc4c21)OCO5)OCO3`, the Potency in assay [1] was 6.74 µM (active); in assay [2], 1.5 µM (active); in assay [3] it was 2.11 µM (active); in assay [4], 1.5 µM (active); in assay [6] it was 26.6 µM (active); in [17], 18.8 µM (active). Besides, the Potency was 2.98 µM (active) in assay [7]; 2.66 µM (active) in assay [8]; 10.7 µM (active) in assay [10]; 15.1 µM [inconclusive] (active) in assay [11]; 11.9 µM (active) with Aromatase (Homo sapiens). In addition, the Potency entry in [16] was “inactive”.

As to `COc1cc(-c2nc(NC(=O)c3cc4cc(C)cc(C)c4n3CC(=O)O)sc2CCC2CCCCC2)c(OC)cc1Cl`, the Potency was 14.2 µM (active) in assay [1]; 35.3 µM (active) in assay [2]; 22.3 µM (active) in [3]; 22.3 µM (active) in [4]; 5.65 µM (active) in assay [18]; 12.5 µM (active) in assay [7]. The Potency in assay [8] is 11.2 µM (active); in assay [14], 3.57 µM [inconclusive] (active); in assay [10], 28.3 µM (active); with Aromatase (Homo sapiens) it was 25 µM (active). Also, the Potency result in assay [16], in assay [9] and in assay [13] was “inactive” each time.

On to `Cc1[nH]nc2c1N=C(c1ccccc1Cl)c1cc([N+](=O)[O-])ccc1N2`, for which the Potency in assay [1] is 19.5 µM (active); in [2] it was 0.386 µM (active); in [3], 0.386 µM (active); in [4] it was 0.486 µM (active); in assay [5] it was 43.6 µM (active); in assay [7] it was 27.3 µM (active). Besides, the Potency was 19.3 µM (active) in assay [8], 6.92 µM (active) in assay [10] and 54.5 µM (active) in assay [13]. The Potency entry in assay [9] is “inactive”.

Take `O=C1c2c(O)ccc(Nc3ccc(CCO)cc3)c2C(=O)c2c([N+](=O)[O-])ccc(O)c21`: the Potency result in [1], in assay [19], in assay [16], in assay [6], in assay [9] and in assay [10] was “inactive” in each case. Besides, the Potency entry in assay [11] was “inactive”. Moreover, the Potency in assay [2] is 61.1 µM (active); in assay [3], 61.1 µM (active); in assay [4] it was 27.3 µM (active); in assay [7], 61.1 µM (active). The activation in assay [15] (at 70.3 µM (top of the series)) was -6.57%.
